Chronic BCR inh – qHTS Assay to Find Inhibitors of Chronic Active B-Cell Receptor Signaling. actives 0.05% (n = 340,000). ABC-DLBCL IkBa-CBG/CBR reporter, luminescence ratio, 4 h. Potency, µM (series often up to 46.1 µM), actives largely listed as inhibitors; active = well fitted inhibition curve with a large enough effect in the signal ratio, with a control signal flat, not every such curve was filed as active; inconclusive = small, poorly fitted or top-dose-only effect, or effect the other way, or a change in a side signal; the % refers to the signal ratio
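Doxycycline induced both beetle luciferases in TMD8 lymphoma cells; IKK-driven degradation limits the IkappaBalpha-fused green signal, while red luminescence normalises for cell number and nonspecific effects. Compounds tested up to 46 uM, 4 hrs.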
Giardia killer – Small Molecules that selectively kill Giardia lamblia: qHTS | Giardia lamblia trophozoite viability | activity change, % at 7.66 µM, hits read low | actives 0.15% (n = 340,000); in the data active = activity change below about -80%; inconclusive = between about -30% and that limit;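 also: parasites exposed to compound for two days anaerobically before the ATP read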
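Media and compound were dispensed first, then trophozoites at 100 cells/well; plates sat 48 hrs at 37 deg C without oxygen before ATP luminescence reagent was added and read after 15-30 min at room temperature.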
VP16 counter – VP16 counterscreen qHTS for inhibitors of ROR gamma transcriptional activity. Drosophila S2 Gal4-VP16 UAS-luciferase, luminescence, 20 h. Potency, µM (doses to about 53.6 µM), usual class: inhibitors. actives 3.5% (n = 310,000). AID 2546, 2010;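 also: Gal4-VP16 expression switched on by copper sulfate through the metallothionein promoter; nearly all actives have a fitted effect of over 50% in size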
RORg inh – qHTS for inhibitors of ROR gamma transcriptional activity | AID 2551, 2010 | Nuclear receptor ROR-gamma (Mus musculus), P51450 | actives 5.4% (n = 310,000) | Drosophila S2 Gal4-RORgamma UAS-luciferase reporter, 20 h | Potency, µM (titrated, usually from 53.6 µM), most hits filed as inhibitors; also: nearly all actives have a fitted effect of over 60% in size
Target sequence (P51450 whole entry, looked up, the tested form may be a part): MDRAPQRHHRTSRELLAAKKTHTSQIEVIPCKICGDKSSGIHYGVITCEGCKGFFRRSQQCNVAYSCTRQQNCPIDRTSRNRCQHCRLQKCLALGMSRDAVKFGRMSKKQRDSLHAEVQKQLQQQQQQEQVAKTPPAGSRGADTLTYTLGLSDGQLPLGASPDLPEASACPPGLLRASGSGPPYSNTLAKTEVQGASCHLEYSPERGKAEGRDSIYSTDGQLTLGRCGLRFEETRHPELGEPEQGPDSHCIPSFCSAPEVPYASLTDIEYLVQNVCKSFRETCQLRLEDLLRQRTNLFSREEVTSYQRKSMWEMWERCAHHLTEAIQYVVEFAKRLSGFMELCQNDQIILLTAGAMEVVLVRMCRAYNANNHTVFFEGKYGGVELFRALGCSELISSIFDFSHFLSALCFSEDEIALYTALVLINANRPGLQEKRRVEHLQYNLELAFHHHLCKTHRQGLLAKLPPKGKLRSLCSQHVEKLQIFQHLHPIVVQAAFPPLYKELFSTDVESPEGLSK
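A Gal4/UAS one-hybrid system in insect cells: metallothionein-promoter Gal4–ROR gamma fusion plus Photinus luciferase reporter. Copper sulfate 700 uM final, 20 hr ambient incubation, luminescent detection after 10 min with reagent.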
MCF10A rerep – A quantitative high throughput screen for small molecules that induce DNA re-replication in MCF 10a normal breast cells. Potency, µM (titrated, usually from 46.1 µM), hits mostly activators. MCF 10A DNA re-replication, Hoechst nuclear intensity, 48 h. actives 2.9% (n = 350,000); also: nearly all actives have a fitted effect of over 50% in size
SW480 rerep – A quantitative high throughput screen for small molecules that induce DNA re-replication in SW480 colon adenocarcinoma cells; SW480 DNA re-replication, Hoechst DNA content imaging, 48 h; Potency, µM (doses to about 46.1 µM), most hits filed as activators; actives 1.8% (n = 340,000); AID 624297, 2012; also: nearly all actives have a fitted effect of over 55% in size
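Compounds, transferred as 23 nL by pin tool, were incubated with cells for 48 hr; DNA content per nucleus was then quantified by Hoechst staining and fluorescence plate imaging.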
Hits are given with their value; . = inactive; ? = inconclusive; / = no result given; [ ] = dose if it differs, or a comment. An excerpt weighted towards active compounds, which were near 8.3% of everything screened. Unless noted, calls follow the shape of the dose curve; as a rule, active = well fitted curve in the direction sought with a large enough effect; inconclusive = small, poorly fitted or top-dose-only effect, or another doubt; inactive = no such curve, though single readings can be large; an effect the other way counts as inactive or inconclusive.

SMILES	Chronic BCR inh	Giardia killer	VP16 counter	RORg inh	MCF10A rerep	SW480 rerep
COc1ccc(CCNC(=O)CCCn2c(SCC(N)=O)nc3cc4c(cc3c2=O)OCO4)cc1OC	.	/	.	.	/	/
C=CCOc1ccccc1/C=N/NC(=O)Cc1ccc(C)cc1	.	.	?	11µM	.	.
Cc1cccc(N(C)S(=O)(=O)c2ccc(-c3cc(C)no3)s2)c1	?	.	.	.	?	0.82µM
c1ccc(C2CC(c3ccccc3)C(c3ccccc3)N2)cc1 (centres undefined)	.	.	.	.	.	.[9.22 µM]
CCCCCCCCCCCCCCCCn1cc[n+](Cc2ccccc2)c1C	/	/	7.1µM	?	/	/
Cn1ncc(SCc2ccccc2)c(Cl)c1=O	.	.	15.8µM	?	?	?
Cc1cnc(C(=O)NC2CC(C)(C)Cc3c2cnn3-c2ccccc2)cn1 (centres undefined)	.	.	.	?	?	.
COc1ccccc1/C=C/c1nc(C#N)c(N(C)C)o1	?	.	.	.	23µM	?
Cc1cc(Br)cn2cc(C(=O)O)nc12	.	.	.	.	.	.
CC(=O)Nc1ccc(NC(=O)C(C)OC(=O)CCc2c[nH]c3ccccc23)cc1 (centres undefined)	.	.	/	/	.	.
CCn1c(C)nc2cc(C(=O)N/N=C/c3ccccc3)ccc21	.	.	?	.	.	.
CCCCCC(C)NC(=S)NC(=O)c1cc(S(=O)(=O)N2CCOCC2)ccc1C (centres undefined)	?	.	11µM	10µM	.	.
CS(=O)(=O)N(CC(=O)N1CCN(c2ccccc2F)CC1)C1CCCCC1	.	.	.	.	.	.
Cc1ccc2nc(N3C(=O)C(O)=C(C(=O)c4ccco4)C3c3ccc(C)o3)sc2c1 (centres undefined)	.	.	.	.	21µM	?
COc1ccc(CNC(=S)Nc2cccc(OC)c2)cc1	.	.	12.6µM	17.8µM	.	.[9.22 µM]
CCCCCCCCn1c2c(c(=N)c3ccccc31)CCC2	.	.	.	.	?	.
Cc1cnc(CNC(=O)CC2C(=O)NCCN2Cc2cccc(F)c2F)cn1 (centres undefined)	.	.	.	.	.	.
CN(C(=O)CSc1nc(N)c2c3c(sc2n1)CSC(C)(C)C3)c1ccccc1	?	.	.	.	8.2µM	.
COCCn1c(=O)c(-c2cc(F)cc(F)c2)nc2cnc(Oc3ccc(OC)cc3)nc21	/	/	.	.	/	/
Cc1ccc(C2=NN(S(=O)(=O)c3ccccc3)C(c3ccccc3O)C2)cc1 (centres undefined)	?	.	?	.	.	.
O=S(=O)(c1ccccc1)N1CCC2(CCCN(c3ccncc3)C2)CC1	/	/	?	.	/	/
CC(/C=N/NC(=O)c1ccncc1)=C\c1ccccc1	.	.	.	.	.	.
Cc1ccc(NC(=O)CSc2nc(N)cc(N)n2)cc1S(=O)(=O)N1CCOCC1	?	.	.	?	?	3.7µM
COc1cc(OC)c(C(=O)OCC(=O)Nc2ccc(N3CCOCC3)cc2)cc1OC	?	.	/	/	.	.
COC1=C(OC)C(=O)C(Sc2ccc3ccccc3c2)=CC1=O	/	.	/	/	5.8µM	18µM
Cn1c(=O)c2c(nc(NCCCN3CCOCC3)n2Cc2ccc(Cl)cc2Cl)n(C)c1=O	.	/	.	.	/	/
CCOc1ccc(NC(=S)/C(=C(\[O-])c2ccc(C)c([N+](=O)[O-])c2)[n+]2ccccc2)cc1	?	.	.	.	.	.
S=C(NC1CCCC1)NC1CC1	.	.	?	13µM	.	.
OCCN1CC(O)C(O)C(O)C1CO (centres undefined)	/	/	.	.	.	.

From PubChem
